# Source: PubChem
# This is one part of a sample in which hits are shown more often than they occur.
# HTT-AS promoter: activators of huntingtin-antisense promoter activity; HEK293 HTT-AS promoter firefly luciferase reporter, 24 h; response scale: percent change from vehicle, -100% = no light; Potency, µM (top dose mostly 57.5 µM), for inactives: top-dose activity change, positive = activation, actives largely listed as activators; hit rate 0.24% among 48,000; note: nearly all actives have a fitted effect of over 55% in size
#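 Firefly luciferase readout (Dual-Glo, 10 min RT) after 24 h, 37 °C compound exposure (final up to 57.5 uM) of HEK293 reporter cells cultured 24 h beforehand; PTC124 at 50 uM final as control inhibitor; activity scaled vehicle 0%, zero RLU -100%.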
# HTT prom inh: HTT promoter inhibition; HEK293 HTT promoter firefly luciferase reporter, 24 h; Potency, µM (top dose mostly 57.5 µM), inactives show top-dose activity change, negative = inhibition, actives largely listed as inhibitors; AID 1508623; hit rate 0.93% among 48,000; note: nearly all actives have a fitted effect of over 50% in size
#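 HEK293 cells carrying firefly luciferase reporters were seeded at 2,500 per well in Opti-MEM and cultured for 24 h. They were then treated with compounds at up to 57.5 uM final for 24 h at 37 degrees C before Dual-Glo luminescence readout.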
# NTMT1 inhibitor: blocks human N-terminal methyltransferase 1 activity | Q9BV86 | NTMT1 MTase-Glo SAH luminescence, purified enzyme | Potency, µM (series often up to 114 µM), for the others: at the highest dose activity change, negative = inhibition, actives largely listed as inhibitors | hit rate 2.5% among 59,000;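 note: plate controls were DMSO vehicle for no effect and no enzyme for full effect; nearly all actives have a fitted effect of over 65% in size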
# Target sequence (Q9BV86 whole entry, looked up): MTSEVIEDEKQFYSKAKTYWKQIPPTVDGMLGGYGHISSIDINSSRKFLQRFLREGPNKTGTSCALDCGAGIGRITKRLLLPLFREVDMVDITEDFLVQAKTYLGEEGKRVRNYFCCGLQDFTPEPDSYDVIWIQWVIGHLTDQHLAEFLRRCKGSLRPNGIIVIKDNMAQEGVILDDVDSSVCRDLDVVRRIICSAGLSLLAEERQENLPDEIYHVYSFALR
# * marks the source's active call; other numbers are inactive results; ? = inconclusive; nt = no result given; ! = not active in a repeat; [ ] = another dose, or the depositor's remark. Calls come from the whole dose curve; as a rule, active = well fitted curve in the direction sought with a large enough effect; inconclusive = small, poorly fitted or top-dose-only effect, or another doubt; inactive = no such curve, though single readings can be large; an effect the other way counts as inactive or inconclusive. Potency is the fitted concentration of half-maximal effect.
SMILES,HTT-AS promoter,HTT prom inh,NTMT1 inhibitor
COCCCNC(=O)c1ccc2nc(CCc3ccccc3)oc2c1,30%,14%,0%
CCCCNC(=O)c1nn(C)c2c1CSc1ccccc1-2,19%,8%,79µM*
CC(CO[C@@H]1O[C@H](COC(=O)/C=C/c2ccc(O)c(O)c2)[C@@H](O)[C@H](O)[C@H]1O)C1(O)COC(=O)C1 (stereo not given in full),nt,nt,0%[29.8 µM]
CCOc1ccccc1CN1CCc2nc(N3CCN(c4ccccc4F)CC3)ncc2C1,-51%,14µM*,5%
CC(C)(C)c1ccc(S(=O)(=O)c2cnc(SCC(=O)Nc3ccc(F)c(Cl)c3)[nH]c2=O)cc1,-10%,4%,25µM*
CC(NC(=O)Cc1cc(F)cc(F)c1)C(=O)NC1C(=O)N(C)c2ccccc2-c2ccccc21 (stereo not given),nt,nt,5%[57.5 µM]
C=C1C(=O)OC2/C=C(\COC(C)=O)CC/C=C(\C=O)CC(OC(=O)C(C)CC)C12 (stereo not given),nt,nt,7%[29.8 µM]
O=C(Nc1ccc(S(=O)(=O)Nc2nc(-c3ccccc3)cs2)cc1)c1ccc2ccccc2c1,nt,nt,-10%
CC[N+](CC)(CC)CCOc1cccc(OCC[N+](CC)(CC)CC)c1OCC[N+](CC)(CC)CC,-1%,-1%,8.9µM*!
COC(=O)c1c(C)oc2ccc(N(C(=O)c3ccncc3)S(=O)(=O)c3cc(C)ccc3C)cc12,-39%,28µM*,2%
O=C(O)c1ccc(O)c2ncc(-c3n[nH]nc3-c3ccccc3)cc12,nt,nt,9%
CCc1ccc(-c2nc(CSCC(=O)NCCc3ccccc3)c(C)o2)cc1,nt,nt,-1%[57.5 µM]
Cc1nc2c(-c3ccc(F)cc3)c(C)nn2c(C)c1CCC(=O)N1CCN(c2ccccc2)CC1,-14%,-10%,3%
COc1cc2ccccc2cc1C(=O)Nc1cccc(-c2nc3cc(C)c(C)cc3o2)c1,-74%,7.1µM*,?
C#C[C@]1(O)CC[C@H]2[C@@H]3[C@H](C)CC4=C(CCC(=O)C4)[C@H]3CC[C@@]21C,-20%,0%,25µM*!
Cc1ccc(-c2cc(C(=O)Nc3ccncc3)c3ccccc3n2)cc1C,nt,nt,0%
Cc1cc(N[S+](=O)([O-])c2ccc(NC(=O)Cn3c(=O)oc4ccc(Cl)cc43)cc2)no1,nt,nt,17%
CN(C)C(N)=NC(=N)N,nt,nt,14%
CC(C)(C)c1ccc(-c2nc3c(N4CCN(Cc5ccc6nccnc6c5)CC4)cccc3[nH]2)cc1,nt,nt,-10%[57.5 µM]
CCCCCCCCCCCC1=C(O)C(=O)C=C(O)C1=O,-26%,-18%,45µM*!
CC1=C(C(=O)OC2CCCCCC2)C(c2ccccc2Cl)CC(=O)N1 (stereo not given),-33%,?,-9%
OC1CCC([C@H](O)C[C@H]2c3c(F)cccc3-c3cncn32)CC1 (stereo not given in full),nt,nt,10%
CCOC(=O)C1CCN(S(=O)(=O)c2cc(-c3cc(C)no3)ccc2OC)CC1,-11%,-25%,89µM*
CCCN(CCC)C(=O)C1CCCN(S(=O)(=O)c2cc(Br)cc3c2N(C(=O)CC)CC3)C1 (stereo not given),-16%,-4%,-1%
O=C(Nc1ccc(F)cc1)c1ncn(-c2ccccc2)n1,?,36%,-15%
SMILES,HTT-AS promoter,HTT prom inh,NTMT1 inhibitor
CC(=O)N1CCCc2ccc(NC(=O)c3ccc(OC(C)C)cc3)cc21,-41%,?,-3%
CC1(C)CC2C3=CCC4C5(C)CCC(OC6OC(CO)C(O)C(OC7OC(CO)C(O)C(OC8OC(CO)C(O)C(OC9OC(COC%10OC(CO)C(O)C(O)C%10O)C(O)C(O)C9O)C8O)C7O)C6O)C(C)(C)C5CCC4(C)C3(C)CCC2(C(=O)O)CC1O (stereo not given),nt,nt,-1%[6.45 µM]
O=C1CCCC2=C1C(c1[nH]ncc1Cl)N=C(Nc1ccccc1)N2 (stereo not given),nt,nt,1%
Cc1csc(CNc2ncnc3ccc(-c4cccnc4)cc23)c1,nt,nt,-10%[57.5 µM]
CCCCOc1ccc(C(=O)Nc2ccc3c(c2)N(C(C)=O)CCC3)cc1,-88%,4.5µM*,-15%
Cc1ccc(CCNC(=O)c2cc3c(s2)-c2c(C)cccc2OC3)cc1,-12%,-20%,89µM*
COc1cc(NC(=O)c2cccc(-n3cc(NC(=O)Nc4cccc(C)c4)cn3)c2)cc(OC)c1OC,nt,nt,3%[57.5 µM]
Cc1cccc(CN2CCN(C(c3ccccc3)c3ccc(Cl)cc3)CC2)c1 (stereo not given),-16%,-2%,32µM*!
COc1cccc(CNC(=O)c2cccc(NC(=O)c3nsc4ccccc34)c2)c1,?,-9%,13%
CC(C)OCc1cc(CN2CCN(c3ccccc3)CC2)c(O)c2ncccc12,-43%,13µM*,6%
Cc1cnc(-c2ccccc2C(C)C)nc1NCc1ccc(C(N)=O)cc1,nt,nt,10%
Cc1nc2nc(CNC(=O)c3cccc(F)c3)nn2c(C)c1CCC(=O)Nc1ccc(F)cc1,4%,11%,-11%
Cc1ccc(Nc2c(-c3ccc(N(C)C)cc3)nc3ccccn23)cc1,2µM*,72%,?
O=C(Nc1ccc(F)cc1)c1ccc(Cn2nc(N3CCN(c4ccccc4)CC3)ccc2=O)o1,-42%,14µM*,-6%
C[C@H](NCc1ccc(OCc2cccc(F)c2)cc1)C(N)=O,8%,?,-18%[57.5 µM]
C=C1[C@@H](OC(C)=O)CC[C@@]2(C)[C@@H](OC(C)=O)[C@H](OC(C)=O)C3=C(C)C[C@H](OC(=O)C(C)CC)[C@@H]([C@@H](OC(C)=O)[C@H]12)C3(C)C (stereo not given in full),nt,nt,12%[12.6 µM]
COc1ccccc1-c1ccc(=O)n(CC(=O)NCCc2ccccc2)n1,nt,nt,13%
CN1C(=O)c2ccccc2Sc2ccc(NC(=O)Nc3ccccc3F)cc21,-16%,-2%,6%
CCCc1ncc(C[n+]2ccccc2C)c(N)n1,-7%,8%,35µM*
O=C(NCCCNc1nc(Nc2cccc(CN3CCOCC3)c2)ncc1C1CC1)C1CCC1,nt,nt,0%[57.5 µM]
C/C(=C\c1cccc(C(F)(F)F)c1)C1Nc2cccc3cccc(c23)N1,nt,nt,-3%
CSc1ccc(CCNC(=O)CCc2c(C)nc3cc(-c4ccccc4)nn3c2C)cc1,-68%,2µM*,0%
CN1CCC[C@@H]1c1cccnc1,-17%,2%,16µM*
O=C(Nc1ccccc1)c1cccs1,nt,nt,-15%
CCOc1ccc(S(=O)(=O)N(C(C)=O)c2ccc3oc(C)c(C(=O)OC)c3c2)cc1,-79%,2.5µM*,8%
SMILES,HTT-AS promoter,HTT prom inh,NTMT1 inhibitor
CC(=O)OCC(=O)O[C@@H]1[C@H]2[C@@H](OC(=O)c3ccccc3)[C@@H](C)C[C@]2(O)[C@H](OC(C)=O)C2(C)[C@H]3CC(C)(C)C(=O)[C@@H]3CC1(OC(C)=O)[C@@H]2OC(C)=O (stereo not given in full),nt,nt,21%[12.6 µM]
CCOc1ccc(/C=C/C(=O)Nc2sc3c(c2C(=O)OC)CCCC3)cc1,4%,16%,4%
O=C(N[C@H](Cc1ccccc1)C(=O)O)c1sc2cc(F)ccc2c1Cl,nt,nt,5%[57.5 µM]
Clc1cccc(N2CCN(c3ncnc4c3nc3n4CCCC3)CC2)c1,?,-28%,50µM*
CC(C)c1ccc(C2Sc3ccccc3NC3=C2C(=O)c2ccccc23)cc1 (stereo not given),-80%,13µM*,1%
COc1cc(C(=O)N2CCC(N3CCN(C)CC3)CC2)ccc1Nc1ncc2c(n1)N(C)c1ccccc1C(=O)N2C,-7%,13%,-14%
CCc1ccc(N(CC(C)C)S(=O)(=O)c2ccc(OCC3CCOCC3)c(CO)c2)cc1,nt,nt,-2%
Cc1c(-c2ccccc2)oc2c(C(=O)OCCN3CCCCC3)cccc2c1=O,-19%,-7%,?
Cc1cccc(/C=N/Nc2cc(N3CCOCC3)nc(OCCc3ccccn3)n2)c1,nt,nt,-22%
COc1c2c(c(C)c3c1C(=O)OC3)OC1(C)CC(O)C34OC(OC)(CC(O)C3(C)C1C2)OC4(C)C (stereo not given),nt,nt,8%[29.8 µM]
Cc1ccc(OCCn2c(CCNC(=O)C3CCN(C(=O)OC(C)(C)C)CC3)nc3ccccc32)cc1,nt,nt,10%[57.5 µM]
CN1CCN(c2ccc(Nc3nc(-c4ccncc4)nc4ccccc34)cc2F)CC1,nt,nt,22µM*
